Only some compounds are listed: those with a hit (about 18% of all), similar ones and a draw of the others.
TDP1 block: TDP1 (human) enzyme inhibition. Potency, µM (highest dose often 130 µM), without a hit: top-dose activity change, negative = inhibition, most hits filed as inhibitors. recombinant TDP1, AlphaScreen DNA substrate cleavage. 0.28% of 350,000 active. Q9NUW8; also: potency is read from the fitted curve at half-maximal effect; % is scaled to controls: 0 for no effect and ±100 for the full control effect; nearly all actives have a fitted effect of over 40% in size
Target sequence (Q9NUW8 whole entry, looked up): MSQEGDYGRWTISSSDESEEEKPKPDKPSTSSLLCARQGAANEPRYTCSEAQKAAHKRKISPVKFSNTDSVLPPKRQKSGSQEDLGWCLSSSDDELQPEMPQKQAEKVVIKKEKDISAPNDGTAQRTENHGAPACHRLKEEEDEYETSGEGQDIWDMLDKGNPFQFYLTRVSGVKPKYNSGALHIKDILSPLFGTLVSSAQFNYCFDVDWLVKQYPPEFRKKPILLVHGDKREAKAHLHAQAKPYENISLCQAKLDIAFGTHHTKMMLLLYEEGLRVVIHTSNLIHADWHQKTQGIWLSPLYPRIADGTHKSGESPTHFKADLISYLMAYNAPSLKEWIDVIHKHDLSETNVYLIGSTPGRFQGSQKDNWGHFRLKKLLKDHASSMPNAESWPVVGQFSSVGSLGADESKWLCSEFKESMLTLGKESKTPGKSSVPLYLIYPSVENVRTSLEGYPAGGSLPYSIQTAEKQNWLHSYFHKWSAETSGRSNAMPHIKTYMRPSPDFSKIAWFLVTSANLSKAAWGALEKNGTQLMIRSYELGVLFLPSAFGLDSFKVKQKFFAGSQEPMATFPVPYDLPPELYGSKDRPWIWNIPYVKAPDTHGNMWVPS
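Compounds were preincubated with Tdp1 (1 nM final) for 15 min at room temperature before substrate (15 nM final) started a 5 min reaction; beads (10 ug/ml final) were then added for 10 min before AlphaScreen detection.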
DT40 TDP1 no CPT: qHTS for Inhibitors of human tyrosyl-DNA phosphodiesterase 1 (TDP1): qHTS in cells in absence of CPT; AID 686978, 2013; Potency, µM (series often up to 46.2 µM), without a hit: at the highest dose activity change, negative = growth inhibition, actives largely listed as inhibitors; DT40 Tdp1-/- hTDP1 cells, no CPT, ATP luminescence, 48 h; 15% of 420,000 active; also: potency is read from the fitted curve at half-maximal effect; % is scaled to controls: 0 for no effect and ±100 for the full control effect; nearly all actives have a fitted effect of over 55% in size
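No-CPT arm: Tdp1-/-;hTDP1 DT40 cells (400/well) plus compounds, incubated ≥48 hr at 37 °C. Readout CellTiter-Glo luminescence.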
TGFb inhibitor: inhibitors of TGF-b signaling; HepG2 CAGA-GFP TGF-b/SMAD3 reporter, GFP fluorescence, 18 h; TGF-beta stimulated, 500 pg/mL final; Potency, µM (series often up to 46.1 µM), for the others: at the highest dose activity, negative = inhibition, hits mostly inhibitors; 1.2% of 410,000 active; also: potency is read from the fitted curve at half-maximal effect; % is scaled to controls: 0 for no effect and ±100 for the full control effect; nearly all actives have a fitted effect of over 65% in size
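Cell-based qHTS in HEPG2 carrying a CAGA-GFP Smad reporter; compounds added before 500 pg/mL final TGF-beta, 18 h incubation at 37 degrees C, GFP fluorescence quantified per cell by imaging cytometry.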
HepG2 tox: counter-screen for TGF-b inhibitors: cytotoxicity in HepG2 cells. HepG2 CAGA-GFP viability, ATP luminescence, 18 h. Potency, µM (titrated, usually from 46.1 µM), inactives show at the highest dose activity change, negative = cytotoxicity, actives largely listed as cytotoxic. 0.76% of 410,000 active; also: potency is read from the fitted curve at half-maximal effect
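CellTiter-Glo luminescence gave cytotoxicity after 18 hours at 37 degrees C. The cells were HepG2 CAGA-GFP in 1% FBS DMEM, stimulated with 500 pg/mL TGF-beta after compound addition. %Activity was normalised to no-cell wells (complete cell-killing) and DMSO (no toxicity), and curves were fitted and classified.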
IL-1B inflam inh: blocks inflammasome-driven IL-1 beta release; THP-1 LPS/ATP IL-1B secretion, AlphaLISA, 16 h; hits give low values; activity change, % at 57.5 µM; 4.7% of 360,000 active; AID 743279; in the data active = activity change below about -50%; inconclusive = mostly about -30% to -49%; also: % is scaled to controls: 0 for no effect and ±100 for the full control effect
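Secreted IL-1B measured by AlphaLISA bead assay after 16 h compound exposure of THP-1 cells; compounds (final up to 57.5 uM) added 1 h before LPS (250 ng/mL) and ATP (1.25 mM) stimulation; lower signal means less secretion.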
DT40 TDP1 CPT: DT40-hTDP1 cell growth loss with CPT; chicken DT40 Tdp1-/-;hTDP1 cells + 20 nM CPT, ATP luminescence, 48 h; Potency, µM (top dose mostly 46.2 µM), inactives show at the highest dose activity change, negative = growth inhibition, usual class: inhibitors; 12% of 420,000 active; also: potency is read from the fitted curve at half-maximal effect; % is scaled to controls: 0 for no effect and ±100 for the full control effect; nearly all actives have a fitted effect of over 55% in size
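Chicken DT40 Tdp1-/- cells stably complemented with human TDP1 were seeded at 400 cells/well in medium containing 20 nM camptothecin, exposed to pin-transferred compounds, and grown at 37 °C for at least 48 hr. Viability was read as ATP luminescence.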
An asterisk follows results filed as active; ! = not active in a repeat; [ ] = remark or other dose. Unless noted, calls follow the shape of the dose curve; as a rule, active = well fitted curve in the direction sought with a large enough effect; inconclusive = small, poorly fitted or top-dose-only effect, or another doubt; inactive = no such curve, though single readings can be large; an effect the other way counts as inactive or inconclusive.

What do the screens show for `CCCCN(CC)c1c([N+](=O)[O-])cc(C(F)(F)F)cc1[N+](=O)[O-]`?
TDP1 block: 10.1%[56.1 µM]; DT40 TDP1 no CPT: 18.4%; DT40 TDP1 CPT: -4.5%

How did CN[C@H]1C[C@@H](N)[C@H](O)[C@@H](O[C@@H]2O[C@H](CO)[C@H](O)[C@@H]3OC4(O[C@H]23)O[C@H](C(N)CO)[C@H](O)[C@H](O)[C@H]4O)[C@@H]1O (stereo partly specified) do in these assays?
DT40 TDP1 no CPT: -13.7%; DT40 TDP1 CPT: -5.1%

Results for CCCCCc1cc(O)cc(O)c1 ?
TDP1 block: 13.2%

How did O=C(CCC1CCCC1)c1c(O)c2ccccc2oc1=O do in these assays?
TDP1 block: 5.3%; DT40 TDP1 no CPT: 4.11µM*; TGFb inhibitor: -9.7%; HepG2 tox: -32.2%; IL-1B inflam inh: -10.9; DT40 TDP1 CPT: 5.17µM*

Results for C[C@@H]1CN([C@H](C)CO)C(=O)CCCn2nncc2CO[C@@H]1CN(C)C(=O)Oc1cccc2ccccc12 ?
DT40 TDP1 no CPT: inconclusive; TGFb inhibitor: 1.0%; HepG2 tox: -23.2%; IL-1B inflam inh: 14.0; DT40 TDP1 CPT: -18.5%

How did CN1CCc2nc(CO)c(CO)cc2C1 do in these assays?
TDP1 block: 7.9%[21 µM]

What do the screens show for `c1ccncc1`?
TDP1 block: 16.6%

How did Cc1cc(OCC(=O)N2CCC(C(=O)NCC(C)C)CC2)c2c3c(c(=O)oc2c1)CCCC3 do in these assays?
TDP1 block: 0.8%; DT40 TDP1 no CPT: 13µM*; TGFb inhibitor: -1.6%; HepG2 tox: 1.3%; IL-1B inflam inh: 46.1; DT40 TDP1 CPT: -19.1%

What do the screens show for `COP(=O)(OC)c1nc(-c2cccc3ccccc23)oc1NCCc1ccccc1`?
TDP1 block: -1.1%; DT40 TDP1 no CPT: inconclusive; TGFb inhibitor: inconclusive; HepG2 tox: -10.9%; IL-1B inflam inh: -95.3*; DT40 TDP1 CPT: inconclusive

How did Cc1cnc(SCc2ccccn2)nc1C1CCCN(C(=O)c2cccc(-c3cccc(F)c3)c2)C1 (stereo unspecified) do in these assays?
DT40 TDP1 no CPT: 16.4µM*; DT40 TDP1 CPT: -6.8%[9.04 µM]

Results for Cc1ccc(-c2cc(-c3ccc(C)cc3)[n+](C)o2)cc1 ?
TDP1 block: 1.3%; DT40 TDP1 no CPT: 0.326µM*; TGFb inhibitor: 7.08µM*; HepG2 tox: -30.2%; IL-1B inflam inh: 0.0; DT40 TDP1 CPT: 0.461µM*

How did C[C@]12CC[C@@H](O)C[C@@H]1CC[C@@H]1[C@@H]2CC[C@]2(C)C=CC[C@@H]12 do in these assays?
TDP1 block: 6.1%; DT40 TDP1 no CPT: inconclusive; DT40 TDP1 CPT: inconclusive

Results for S=C(NCCc1ccccc1)N1Cc2ccccc2-n2nncc2C1 ?
DT40 TDP1 no CPT: 20.6µM*; TGFb inhibitor: -9.9%; HepG2 tox: -12.6%; IL-1B inflam inh: 51.8; DT40 TDP1 CPT: inconclusive

How did COc1ccc(CCNc2nc3ccc(Cl)cc3n3cnnc23)cc1OC do in these assays?
TDP1 block: -2.5%; DT40 TDP1 no CPT: 16.4µM*; HepG2 tox: -4.4%; DT40 TDP1 CPT: 18.4µM*

What do the screens show for `Nc1cccc(Cl)c1`?
TDP1 block: 10.4%

What do the screens show for `Cc1cc(C=C2C(=O)NC(=S)NC2=O)c(C)n1-c1ccc2c(c1)OCO2`?
TDP1 block: 4.2%; DT40 TDP1 no CPT: inconclusive; TGFb inhibitor: inconclusive; HepG2 tox: -58.1%; IL-1B inflam inh: -101.5*; DT40 TDP1 CPT: inconclusive

Results for CN(C)[C@@H]1C(=O)C(C(N)=O)=C(O)[C@@]2(O)C(=O)C3=C(O)c4c(O)ccc(Cl)c4[C@@](C)(O)C3C[C@@H]12 (stereo partly specified) ?
TDP1 block: -8.2%; DT40 TDP1 no CPT: 23.1µM*; TGFb inhibitor: 3.2%; HepG2 tox: -8.5%; IL-1B inflam inh: -12.4; DT40 TDP1 CPT: inconclusive

How did COc1ccc(CNCCc2cccc(F)c2)c2ccccc12 do in these assays?
TDP1 block: 5.4%

What do the screens show for `S=P(NCCSCc1ccccc1)(N1CC1)N1CC1`?
DT40 TDP1 no CPT: 7.31µM*; TGFb inhibitor: 2.1%; HepG2 tox: 5.4%; IL-1B inflam inh: -21.4; DT40 TDP1 CPT: 3.66µM*

How did COc1ccc(Cn2c(O)c(C=Nc3c(C)n(C)n(-c4ccccc4)c3=O)c(=O)[nH]c2=O)cc1 do in these assays?
TDP1 block: 2.5%; DT40 TDP1 no CPT: -0.7%; TGFb inhibitor: -1.0%; HepG2 tox: 5.1%; IL-1B inflam inh: 4.9; DT40 TDP1 CPT: inconclusive

How did OC[C@H]1O[C@@H](n2cnc3cc(Cl)c(Cl)cc32)[C@H](O)[C@@H]1O do in these assays?
DT40 TDP1 no CPT: 14.6µM*; TGFb inhibitor: inconclusive; HepG2 tox: -41.0%; IL-1B inflam inh: -69.5*; DT40 TDP1 CPT: inconclusive

Results for CC(C)(O)/C=C/C(=O)[C@](C)(O)C1[C@H](O)C[C@@]2(C)C3CC=C4C(C[C@H](O)[C@@H](O)C4(C)C)[C@]3(C)C(=O)C[C@]12C (stereo partly specified) ?
TDP1 block: 0.6%; DT40 TDP1 no CPT: 0.326µM*; TGFb inhibitor: 0.708µM*; HepG2 tox: 3.1%; IL-1B inflam inh: -86.7*; DT40 TDP1 CPT: 0.291µM*

How did CC(NC(C)(C)C)C(=O)c1cccc(Cl)c1 (stereo unspecified) do in these assays?
TDP1 block: 5.5%; DT40 TDP1 no CPT: 16.4µM*!; TGFb inhibitor: 5.4%; HepG2 tox: 0.8%; IL-1B inflam inh: 19.8; DT40 TDP1 CPT: -2.7%

How did O=C1NC(=O)C(=O)C(=O)N1 do in these assays?
TDP1 block: 4.9%[56.1 µM]; DT40 TDP1 no CPT: -9.3%; DT40 TDP1 CPT: inconclusive

Results for COc1cc(OC)c(/C=C2\C(=O)Nc3ccccc32)c(OC)c1 ?
DT40 TDP1 no CPT: 2.59µM*; TGFb inhibitor: -14.8%; HepG2 tox: -78.8%; IL-1B inflam inh: -1.9; DT40 TDP1 CPT: 2.59µM*

Compound activity (PubChem BioAssay)
